This is part of a sample that, as a whole, favours compounds with a hit. Of some 83,000 tested, about 20% had one in any assay.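 For each line, cells grew in 96-well plates with the test compound present at a single concentration for 48 hours.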 Unmarked numbers belong to inactive results. Calls of active or inactive are those of the source. The calls were made as follows: active = growth percent below 10; inactive = the rest.
What was measured:
Experiment in all cases: NCI-60 one-dose screen, 48 h (100 = growth as untreated, 0 = no growth, -100 = all killed)
Settings in all cases: 10 µM unless noted
T-47D breast = system: T-47D breast
BT-549 breast = system: BT-549 breast
MDA-MB-435 melanoma = system: MDA-MB-435 melanoma
SW-620 colon = system: SW-620 colon
MCF7 breast = system: MCF7 breast
HCT-116 colon = system: HCT-116 colon
HCC-2998 colon = system: HCC-2998 colon
KM12 colon = system: KM12 colon

| SMILES | growth (T-47D breast) | growth (BT-549 breast) | growth (MDA-MB-435 melanoma) | growth (SW-620 colon) | growth (MCF7 breast) | growth (HCT-116 colon) | growth (HCC-2998 colon) | growth (KM12 colon) |
| --- | --- | --- | --- | --- | --- | --- | --- | --- |
| C[Si](C)(C)Cc1ccccc1 | 113% | 110% | 113% | 107% | 105% | 107% | 114% | 108% |
| C=COCCCCCCCCCCCCCCCCCC | 114% | 103% | 114% | 104% | 104% | 103% | 99.3% | 92.8% |
| CCOC(=O)C/C(=C\c1ccccc1)C(C)=O | 68.1% | 98.4% | 109% | 103% | 101% | 88.7% | 107% | 101% |
| COc1ccc2[nH]c(-c3ccc(Cl)cc3)cc(=O)c2c1 | 116% | 92.9% | 94.7% | 98.2% | 91.4% | 102% | 100% | 98.8% |
| CCCCC(=O)OC1CCCCC1C (stereo unspecified) | 95.2% | 85.2% | 101% | 105% | 103% | 81% | 111% | 99.2% |
| CCCCn1c(-c2ccc(O)cc2)cn2c3c(=O)[nH]c(=O)n(C)c3nc12 | 64.6% | 76.5% | -13.1% (active) | 36.6% | 41.7% | 45.4% | 72.3% | 59.9% |
| CCCCC[C@H]1C/C=C2/C(=O)C(Cl)=C[C@@H]2C/C=C\CCCC(=O)O1 | -33.7% (active) | -77.3% (active) | -48.2% (active) | -48.8% (active) | 0.987% (active) | -86.9% (active) | -68.7% (active) | -33.9% (active) |
| COc1ccc(-c2nc3ccccn3c2-c2nc3ccc(Cl)cc3[nH]2)cc1 | 75% | 94.4% | 86.9% | 88.4% | 79.6% | 93.5% | 97.6% | 86.4% |
| O=C(/C=C/c1cccc(O)c1)c1ccccc1O | 91.2% | 85.2% | 76% | 86.3% | 63.5% | 78.1% | 98% | 72.5% |
| C=C1C(=O)O[C@H]2[C@H]1CC/C(Cn1cc(-c3ccc(OC)cc3)nn1)=C\CC[C@@]1(C)O[C@@H]21 | -71% (active) | 50% | -26.9% (active) | -50.2% (active) | -41.3% (active) | -83.6% (active) | 2.05% (active) | 65.5% |
| N#C/C(=C\c1ccc(-c2ccc(F)cc2)o1)c1nc(-c2ccco2)cs1 | -26.3% (active) | 106% | 102% | 96.5% | 11.7% | 101% | 51% | 60.6% |
| NC(=O)NCC1CCCCC1 | 97.7% | 104% | 102% | 108% | 90.6% | 106% | 95.5% | 102% |
| Cc1ccccc1-c1nc(C(Cl)Cl)nc2cc(-c3ccccc3)nn12 | 40.1% | 92.9% | 56.6% | 53.5% | 64% | 55% | 69.2% | 36.5% |
| Cn1c(/C(C#N)=C/c2ccc3ccccc3c2)cc2ccccc21 | 73.4% | -16.6% (active) | -14.7% (active) | 26.4% | 14.1% | 8.56% (active) | 16.9% | 15.1% |
| CC(=O)OCCCCCCn1c2ccccc2c2c3c(c4c5ccccc5n(C)c4c21)C(=O)N(O)C3=O | 42.9% | 69.2% | 75.9% | 76.4% | 30.4% | 48.6% | 76% | 68.8% |
| CCN(CC)CCCCCCNc1ccnc2cc(Cl)ccc12 | 91% | 86.3% | 88.5% | 83.3% | 82.7% | 59.1% | 107% | 84.9% |

| SMILES | growth (T-47D breast) | growth (BT-549 breast) | growth (MDA-MB-435 melanoma) | growth (SW-620 colon) | growth (MCF7 breast) | growth (HCT-116 colon) | growth (HCC-2998 colon) | growth (KM12 colon) |
| --- | --- | --- | --- | --- | --- | --- | --- | --- |
| O=C1NC(=Nc2ccc(S(=O)(=O)Nc3nccs3)cc2)S/C1=C\c1coc2ccccc2c1=O | 97.1% | 106% | 124% | 99.7% | 88% | 104% | 99.1% | 113% |
| O=C1c2ccccc2NC(c2cn(-c3ccccc3)nc2-c2cccs2)N1Cc1ccccc1 (stereo unspecified) | 54.9% | 88.5% | 97.5% | 97.3% | 72% | 65.9% | 95.1% | 83.7% |
| Nc1nc2c3ccncc3cc(-c3cccc(Cl)c3)c2c2cnccc12 | 32% | 37% | 66.8% | 36.5% | 33.4% | 5.95% (active) | 74.9% | 46.2% |
| Nc1ccc(Br)cn1 | 98.7% | 94.7% | 113% | 104% | 110% | 96.4% | 98.1% | – |
| O=C(NC(Cc1cn(Cc2ccccc2)cn1)C(=O)O)OCC1c2ccccc2-c2ccccc21 (stereo unspecified) | 112% | 97.2% | 113% | 104% | 104% | 90.8% | 113% | 101% |
| C=C(C)[C@@H]1CC[C@]2(/C=N/Nc3ccncc3)CC[C@]3(C)[C@H](CC[C@@H]4[C@@]5(C)CCCNC(C)(C)[C@@H]5CC[C@]43C)[C@@H]12 | 64.5% | 77.2% | 86.7% | 41.4% | 63.2% | 43.8% | 71.3% | 82.1% |
| COc1ccc(/C=C/C(=O)NCC(C)O)cc1 (stereo unspecified) | 97.2% | 97.6% | 104% | 101% | 94.9% | 91.3% | 100% | 99.9% |
| CCN(CC)c1ccc(/C=C/c2cc(C)c3ccccc3n2)cc1 | 44% | 93.2% | -6.87% (active) | 22.3% | 21.2% | 22.8% | 62.4% | – |
| CCC(=O)c1c(C)[nH]c(C)c1C | 104% | 94% | 95.1% | 52.3% | 61.1% | 47.2% | 114% | 102% |
| Cc1ccc(Sc2sc(-c3ccccc3)nc2[P+](c2ccccc2)(c2ccccc2)c2ccccc2)cc1 | -9.83% (active) | -15.4% (active) | -16.3% (active) | 8.24% (active) | -4.53% (active) | -14.3% (active) | -11.2% (active) | -37.6% (active) |
| CC(=O)Oc1ccccc1C(=O)/C=C/c1cccc([N+](=O)[O-])c1 | 74.2% | 104% | 55.7% | 43% | 39.9% | 10.8% | 101% | 34.7% |
| O=S(=O)(NCCNc1cc(-c2cn(-c3ccccc3)nc2-c2cccc(O)c2)ccn1)c1ccccc1 | 26.4% | 67.8% | 14.7% | 44.4% | 37.2% | 49.5% | 25.4% | 36.7% |
| CC1(n2nnnc2N2CCCN(c3ncccc3N)CC2)CCC1 | 101% | 99.4% | 99.5% | 104% | 95.5% | 84.1% | 108% | 102% |
| Cc1cc(N2CCCCC2)nc(N(CCCNc2ccnc3cc(Cl)ccc23)Cc2ccco2)n1 | 26.9% | 27.3% | -9.54% (active) | 9.49% (active) | 11.7% | 0.453% (active) | 54.7% | 28.9% |
| COc1cccc(-c2nn(-c3ccccc3)cc2-c2ccnc(NCCCNS(=O)(=O)c3ccccc3)c2)c1 | -4.99% (active) | 35.7% | 37.4% | 46.5% | 18.2% | 25.7% | 19.7% | 29.6% |

From PubChem BioAssay (NCI)
